Results on 76 compounds are retold here after PubChem BioAssay AID485297 (National Center for Advancing Translational Sciences (NCATS), 2010).

Hit rate of the full screen: of about 320,000 compounds, about 9,100 (2.8%) were called active. A call without a number means that no potency is given here. Not shown: some 3% with an inconclusive outcome. Calls follow the shape of the dose curve; as a rule, active = well fitted activation curve with a large enough effect; inconclusive = small, poorly fitted or top-dose-only effect; inactive = no such curve, though single readings can be large or run the other way. Many of the other results were omitted from the sample, so actives are more common in it than they were.
Potency is read from the fitted curve at half-maximal effect.

A short description of the assay: qHTS Assay for Rab9 Promoter Activators. Also: nearly all actives have a fitted effect of over 60% in size. The settings on record: Huh7 Rab9 promoter-luciferase reporter, luminescence, 24 h; series mostly up to 9.22 µM. The essentials: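 Steps: seed 1500 Huh7 Rab9-luc cells per well, rest 2 h at 37 °C; add compound in DMSO; incubate 24 h; add luciferase reagent, 10 min ambient; read luminescence.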
(Quantitative high-throughput screening tests each substance at several concentrations.)
As for `O=C(COC(=O)c1ccc(O)cc1O)NNC(=O)c1cccs1`, the Potency result is “inactive”.

Take `Cc1ncc(CO)c(/C=N/NC(=O)c2cccc(S(=O)(=O)N3CCCC3)c2)c1O`: the Potency result was “inactive”. On the same count and under the same terms, as for `COc1cc(SC)ccc1C(=O)NCCOc1ccccc1Cl`, the figure is 3980 nM (active); as for `COc1ccc(C(=O)NCC(=O)N/N=C/c2cccnc2)cc1`, “inactive”. As to `COc1ccc(NS(=O)(=O)c2ccc3oc(SCC(N)=O)nc3c2)cc1`, the Potency entry was “inactive”.

Consider `O=C(CNC(=O)c1ccccc1Br)NCCSc1ccc(Br)cc1`, for which the Potency result is “inactive”. As for `O=C(O)c1cccc(S(=O)(=O)N2CC=C(c3ccccc3)CC2)c1`, the Potency result is “inactive”. The same measure, in the same setting: the value for `Cc1nonc1NC(=O)CSc1nc2ccccc2cc1C#N` was “inactive”. On the same count and under the same terms, as for `O=C(c1cc(COc2ccc(F)c(F)c2)on1)N1CCOCC1`, the entry is “inactive”.

In the case of `CC(=O)Nc1ccc(S(=O)(=O)NC(C)C(=O)OCCOc2ccc(F)cc2)cc1` (stereo unspecified), the Potency result was “inactive”. On the same count and under the same terms, the value for `Cn1c(=O)c(C(=O)Nc2ncccn2)c(O)c2ccccc21` was 3160 nM (active); that for `CC(C)C(=O)OCC(=O)Nc1ccc2c(c1)CCC2` was “inactive”; that for `CSc1ccccc1NC(=O)COC(=O)CCCOc1ccc(C)cc1` was “inactive”. On the same count and under the same terms, as for `Cc1ccc(S(=O)(=O)N2CC(O)C[C@H]2C(=O)OCC(=O)Nc2ccc(N3CCOCC3)cc2)cc1C` (stereo partly specified), the entry is “inactive”; as for `O=C(N[C@@H](Cc1c[nH]c2ccccc12)C(=O)O)OCC1c2ccccc2-c2ccccc21`, “inactive”. Still for that read-out and setting: the value for `Cc1nc(SCC(=O)NC2CCCCC2C)c(C#N)c(C)c1C` (stereo unspecified) was “inactive”; that for `O=C(NCCCN1CCOCC1)c1cc(-c2cccc(O)c2)on1` was “inactive”; that for `CCCOC(=O)Nc1ccccc1C(N)=O` was “inactive”. As to `O=C(CCNC(=O)c1ccccc1)Nc1nc2ccccc2s1`, the Potency entry is “inactive”. Still for that read-out and setting: the value for `COc1cccc(CNC(=O)COc2cc(O)c3c(c2)OC(C)(C)CC3=O)c1` was “inactive”; that for `O=C(c1c(F)cccc1F)N1CCN(S(=O)(=O)c2ccc3c(c2)OCCO3)CC1` was “inactive”.

As to `CCN(CC)c1ccc(C(=O)N/N=C/c2ccc(N3CCOCC3)cc2)cc1`, the Potency entry was “inactive”. On the same count and under the same terms, as for `CCOc1ccc(C(=O)NCC(=O)N2CCN(c3ccc(C(F)(F)F)cn3)CC2)cc1`, the entry is “inactive”; as for `Cc1nc(C)c(C(=O)Nc2ccc(C)c(F)c2)o1`, “inactive”. On the same count and under the same terms, as for `CCC(C)N(C(=O)CSc1ncnc2c1cnn2-c1ccccc1)C1CCS(=O)(=O)C1` (stereo unspecified), the entry is “inactive”; as for `Cc1sc(NC(=O)c2ccc3ncsc3c2)c(C(N)=O)c1C`, 1580 nM (active); as for `Cc1ccc(C(=O)Nc2ccc3c(c2)OCO3)cc1S(=O)(=O)N1CCCCC1`, “inactive”.

Turning to `Cc1ccc(S(=O)(=O)N(C)C)cc1NC(=O)CN1c2cccc3cccc(c23)S1(=O)=O`, the Potency result is “inactive”. Still for that read-out and setting: as for `CCOC(=O)/C(C#N)=C/c1ccc(N2CCCCC2)cc1`, the figure is 3160 nM (active). `O=C(Nc1ccncc1)c1ccc([N+](=O)[O-])cc1Cl`: the activation, negative = inhibition was 1.06% [at 1.84 µM] (inactive). Take `O=C(/C=C/c1ccc2c(c1)OCO2)NCc1ccc(F)cc1`: the Potency entry is “inactive”.

For `O=C(Nc1cc(C(F)(F)F)ccc1Cl)c1cc(C2CC2)on1`, the Potency entry is “inactive”. Take `CC(=O)O[C@H]1c2ccccc2-c2ccccc2[C@@H]1OC(C)=O`: the Potency entry is “inactive”. Turning to `N#Cc1ccccc1S(=O)(=O)N1CCN(Cc2c(O)ccc3ccccc23)CC1`, the Potency entry is “inactive”.

For `CC(C)CCNC(=O)c1ccc2c(Cl)c3c(nc2c1)CCC3`, the Potency is 794 nM (active). Turning to `Brc1ccc2nc(N3CCCC3)sc2c1`, the Potency is 1410 nM (active). Same read-out and setting: the value for `CCCCCN(C(=O)CCC(=O)OCC(=O)NCc1ccc(OC)cc1)c1c(N)n(CCCC)c(=O)[nH]c1=O` was “inactive”; that for `O=C(CN1CCCSc2ccccc21)N1CCN(S(=O)(=O)c2cccc(F)c2)CC1` was “inactive”; that for `NC(=O)Cc1ccc2c(c1)[nH]c1ccccc12` was “inactive”. The same measure, in the same setting: the value for `CCn1c(SCC(=O)Nc2ccc3c(c2)OCCO3)nnc1-c1ccncc1` was “inactive”. The same measure, in the same setting: as for `Cc1ccc(NC(=O)c2cc3ccccc3o2)cc1`, the figure is 3980 nM (active); as for `O=C(c1cc(-c2cccs2)on1)N1CCCCC1`, 562 nM (active); as for `COc1ccc(Br)cc1C(=O)NC(=S)Nc1cc(-c2nc3ccccc3[nH]2)ccc1C`, “inactive”. Regarding `Cc1n[nH]c(=O)c2c(NC(=O)CSc3cc(Cl)ccc3Cl)oc(C)c12`, the Potency entry was “inactive”. With `Cc1ccc(-c2nn(-c3ccccc3)cc2C(=O)NC2CCC(O)CC2)cc1` (stereo unspecified), the Potency result is “inactive”.

On to `CCOC(=O)c1cn[nH]c1NC(=S)Nc1ccccc1`, for which the Potency was 1120 nM (active). Take `Cc1ccc(OCc2nc3ccccc3n2C)cc1`: the Potency was 1780 nM (active). Turning to `O=C(/C=C/c1ccccc1[N+](=O)[O-])OCC(=O)N1CCCC1`, the Potency entry was “inactive”. Same read-out and setting: the value for `O=C(NNC(=O)c1ccc(Cl)cc1Cl)c1cccs1` was 3550 nM (active); that for `Cc1[nH]n(C)c(=O)c1C(=O)c1c(-c2c(Cl)cccc2Cl)noc1C` was “inactive”; that for `CN(C)C(=O)COC(=O)c1cccc(S(=O)(=O)N2CC3(C)CC2CC(C)(C)C3)c1` (stereo unspecified) was “inactive”. For `O=C(Nc1ccc2c(c1)OCCO2)C1CCCN(c2ncccn2)C1` (stereo unspecified), the Potency is 316 nM (active). On the same count and under the same terms, as for `COc1cc(SC)ccc1C(=O)Nc1cc(C)ccn1`, the figure is 3550 nM (active); as for `CC1CC1C(=O)OCC(=O)Nc1cccc(F)c1` (stereo unspecified), “inactive”.

Consider `CN(C)c1ccnc(Nc2ccc(F)cc2)c1C#N`, for which the Potency result is “inactive”. Still for that read-out and setting: as for `COc1ccc(/C=N/Nc2nc3ccccc3o2)cc1OC`, the figure is 1000 nM (active). The same measure, in the same setting: as for `CC1CCCCN1S(=O)(=O)c1ccc(C(=O)Nc2nnc(-c3cccs3)o2)cc1` (stereo unspecified), the entry is “inactive”. As for `Cc1ccc2oc(=O)c3cnn(CC(=O)N(Cc4ccco4)C4CCCCC4)c3c2c1`, the Potency entry is “inactive”.

`O=C(CSc1nnc2ccccn12)c1ccccc1`: the Potency was 2510 nM (active). Still for that read-out and setting: the value for `O=c1ccc2c(-c3ccccc3S(=O)(=O)O)c3ccc(O)c(O)c3oc-2c1O` was “inactive”. `CCOC(=O)c1sc(NC(=O)c2cc(S(=O)(=O)N3CCOCC3)ccc2C)nc1C`: the Potency result is “inactive”. On the same count and under the same terms, the value for `CN1CCN(c2ccc(NC(=O)c3ccc4c(c3)[nH]c(=O)n4Cc3ccc(F)cc3)cc2)CC1` was “inactive”; that for `COc1ccc(S(=O)(=O)N(C)C)cc1NC(=O)CSc1ncccn1` was “inactive”. For the compound `COc1cc(C(c2c(NC(=O)c3ccco3)sc(C)c2C)N2CCOCC2)cc(OC)c1OC` (stereo unspecified), the Potency result is “inactive”. Regarding `COc1ccccc1C(=O)NC(CCSC)C(=O)N1CCN(C(C)=O)CC1` (stereo unspecified), the Potency entry is “inactive”. `O=C(Nn1cnc2ccccc2c1=O)c1ccccc1`: the Potency result is “inactive”.

Consider `Cc1cnc(NC(=O)c2ccccn2)s1`, for which the Potency was 282 nM (active). With `CCSc1nnc(NC(=O)c2ccc(C)cc2)s1`, the Potency was 2240 nM (active). The same measure, in the same setting: as for `CCOC(=O)c1nc(-c2ccc3c(c2)OCO3)[nH]c1C`, the entry is “inactive”; as for `CCc1c(C)nc2cc(C)[nH]n2c1=O`, “inactive”; as for `O=C(N/C(=C\c1ccc([N+](=O)[O-])cc1)C(=O)N1CCOCC1)c1cccc(Br)c1`, “inactive”. `Cc1ccc(CNC(=O)CC(NC(=O)c2ccccc2)c2ccccc2)cc1` (stereo unspecified): the Potency result is “inactive”. Same read-out and setting: as for `Cc1cc(F)ccc1S(=O)(=O)Nc1ccc(C(=O)N(C)Cc2ccco2)cc1`, the entry is “inactive”. On the same count and under the same terms, as for `CC(C)(C)C(=O)CSc1ccc(S(=O)(=O)N2CCCC2)cn1`, the entry is “inactive”; as for `CCOc1ccc(/C(O)=C2\C(=O)C(=O)N(c3ccc(OC)cc3)C2c2ccccc2[N+](=O)[O-])cc1` (stereo unspecified), 398 nM (active); as for `COc1ccccc1C(=O)Nc1ccc(C)c(S(=O)(=O)N2CCCCC2)c1`, “inactive”.
